# Reference: PubChem BioAssay AID488834 (National Center for Advancing Translational Sciences (NCATS), 2010)
# The source made the active and inactive calls. Calls follow the shape of the dose curve; as a rule, active = well fitted curve in the direction sought with a large enough effect; inactive = no such curve, though single readings can be large or run the other way.
# Target: Lysosomal alpha-glucosidase (Homo sapiens) (UniProt P10253)
# Assay: qHTS Assay for Inhibitors and Activators of N370S glucocerebrosidase as a Potential Chaperone Treatment of Gaucher Disease: Alpha-Glucosidase Counterscreen for Probe SAR
# Conditions: purified human alpha-glucosidase, 4-MU fluorogenic substrate
# From the text: NIH Chemical Genomics Center [NCGC] NIH Molecular Libraries Probe Production Centers Network [MLPCN] MLPCN Grant: MH086442-01 Assay Submitter (PI): Wei Zheng Glucocerebrosidase (GC) catalyzes the hydrolysis of beta-glucocerebroside to glucose and ceramide in lysosomes. Mutations in the glucocerebrosidase gene result in Gaucher disease, an autosomal recessive lysosomal storage disorder. Many of the mutations encountered in patients with Gaucher disease are missense alterations that may cause misfolding, decreased stability and/or mistrafficking of this lysosomal protein. […] These inhibitors include iminosugar analogs and three non-iminosugar inhibitors identified from a previous HTS of 62,000 compounds with the wild type recombinant enzyme. However, the enhancement of enzyme activity by the chaperone action of an enzyme inhibitor must be balanced against the direct inhibition of the enzyme. An enzyme activator could also function as a chaperone by binding to the enzyme and helping to correct its misfolding and mistrafficking. While activators for GC have not yet been identified, they may have better therapeutic potential than inhibitors. Therefore the discovery and development of chemical activators may provide a new strategy for the chaperone therapy. To characterize compound selectivity, selected hits from the primary screen were screened against purified alpha-glucosidase, a related sugar hydrolase. Alpha-glucosidase is responsible for hydrolysis of terminal, non-reducing 1,4-linked alpha-D-glucose residues with release of alpha-D-glucose.
# NCGC Assay Protocol Summary: This is a fluorogenic enzyme assay with 4-methylumbelliferyl-alpha-D-[…] as the substrate and human alpha-glucosidase as the enzyme preparation. Upon the hydrolysis of this fluorogenic substrate, the resulting product, 1. 4-methyllumbelliferone, can be excited at 365 nm and emits at 440 nm which can be detected by a standard fluorescence plate reader. Data were normalized to the controls for basal activity (without enzyme) and 100% activity (with enzyme). The AC50 values were determined from concentration-response data modeled with the standard Hill equation. Assay buffer: 50 mM citric acid (titrated with potassium phosphate to pH 5.0), 0.005% Tween-20, pH 5.0. (pH 5.0 is an optimal condition for this enzyme assay) 1536-well assay protocol for the human alpha-glucosidase: (1) Add 2 ul/well of enzyme (4 nM final) (2) Add 23 nL compounds in DMSO solution. The final titration was 0.7 nM to 77 uM. (3) Add 1 ul of substrate (400 uM final) (4) Incubate at room temperature for 20 min. (5) Add 2 ul stop solution (1M NaOH and 1M Glycine mixture, pH 10) (6) Detect the assay plate in a ViewLux plate reader (PerkinElmer) with Ex=365 nm and Em=440nm. Keywords: Alpha-glucosidase, Pompe Disease, pharmacological chaperone, chaperone therapy, high throughput screening, alpha-glucosidase inhibitor, MLSMR, MLSCN, NIH Roadmap, qHTS and NCGC
row,Structure (SMILES),max response
1,O=C(NC1CCCCC1)c1cnn2c1NC(=C1CC1)C=C2C(F)F,-3.85% (inactive)
2,O=C(Nc1ccccc1Sc1ccccc1)c1cnn2c1NC(=C1CC1)C=C2C(F)(F)F,-11.4% (inactive)
3,C#Cc1ccc(NC(=O)c2cnn3c(C)cc(C)nc23)cc1,-2.48% (inactive)
4,C=C1C=C(C(F)F)n2ncc(C(=O)Nc3ccc(C(C)CC)cc3)c2N1 (stereo unspecified),-2.76% (inactive)
5,O=C(Nc1ccc2c(c1)CCC2)c1cnn2c1NC(=C1CC1)C=C2C(F)F,-4.43% (inactive)
6,O=C(Nc1ccccc1Sc1ccccc1)c1cnn2c1NC(=C1CC1)C=C2C(F)F,-18.1% (inactive)
